Source: PubChem BioAssay (NCI)
Several values for one entry are separate records, joined by “and”; a condition that tells them apart may be missing. Identical values can stand only once. The panel holds about 83,000 compounds, 20% with a hit somewhere; the sample as a whole holds those more often.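 48-hour exposure, single concentration, 96-well plates; percent growth endpoint where 0 means no net growth. Active: below 10.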 Activity calls are given as the source filed them.

The compounds below were run on MDA-MB-468 breast (assay: NCI-60 one-dose screen, 48 h (100 = growth as untreated, 0 = no growth, -100 = all killed)). Details: 10 µM unless noted.

Row | SMILES | growth
1 | NS(=O)(=O)c1ccc(-n2cc(CN3CCNCC3)nn2)cc1 | -22.4% (active)
2 | O=C1c2ccccc2C(=O)c2sc(Nc3cccc(Cl)c3)nc21 | 13.2% (inactive)
3 | C1=C(Cc2ccccc2)n2cnc3ncnc(c32)S1 | -11.8% (active)
4 | CCN1CCN(c2ccc(Nc3ncc4ccc5ncn(C(C)C)c5c4n3)nc2)CC1 | -41.3% (active)
5 | CCN(CC)Cc1cc(Nc2c3ccc(Cl)cc3nc3c(C)cccc23)ccc1O | -67% (active)
6 | O=C(OCc1ccccc1)c1ccccc1 | 95% (inactive) and 74.9% (inactive)
7 | CCOC(=O)c1c2c(n3ccc(NC(=O)OC(C)(C)C)cc13)C(=O)c1ncccc1C2=O | -29% (active)
8 | COc1cc2c(Oc3ccc4[nH]c(C)cc4c3F)ncnc2cc1OCCCN1CCCC1 | 99.4% (inactive)
9 | O=C1C=CC2(NN=C(c3ccccc3)N2c2cccc(Cl)c2)c2cccc(O)c21 (stereo not given) | 76.1% (inactive)
10 | O=C1C(Nc2ccc(Br)cc2)=C(I)C(=O)c2ncccc21 | -81.4% (active)
11 | O=S(=O)(c1ccccc1)n1cc2c(c1)-c1nc(Nc3ncccn3)sc1CC2 | 46.3% (inactive)
12 | NS(=O)(=O)c1ccc(N2N=C(c3ccccc3)CCC2=O)cc1 | 96.3% (inactive)
13 | Cc1ccn2c3c(c(C(=O)O)c2c1)C(=O)c1ccccc1C3=O | 84.7% (inactive)
14 | Cc1ccccc1NC(=O)Oc1ccc(Cl)cc1C(=O)c1ccccc1 | 88.2% (inactive)
15 | O=C(CN1N=C(c2ccc(F)cc2)CCC1=O)Nc1nc2ccccc2s1 | 97.7% (inactive)
16 | CN(C)CCN=c1nc2c(c(N)n1-c1ccccc1)c(=S)n(-c1ccccc1)c(=S)n2-c1ccccc1 | -34.6% (active)
17 | O=C1/C(=C/c2ccccn2)NC(=S)N1c1ccccc1Cl | 36% (inactive)
18 | CCCCCCC(C)(O)c1ccccc1 (stereo not given) | 117% (inactive)
19 | CC1(C)OB(O)c2cc(-c3nc4ccc5[nH]ncc5c4c4c3CCCC4)ccc21 | 69.5% (inactive)
20 | O=C(/C=C/c1cccc(Cl)c1)OCc1ccc2cc1OCC#C/C=C\C#CCO2 | 79.2% (inactive)

Row | SMILES | growth
21 | COc1cc2c(c(OC)c1OC)CCc1cnoc1-2 | 83.8% (inactive)
22 | CC[C@@H]1OC(=O)[C@H](C)[C@@H](O[C@H]2C[C@@](C)(OC)[C@@H](O)[C@H](C)O2)[C@H](C)[C@@H](O[C@@H]2O[C@H](C)C[C@H](N(C)C)[C@H]2O)[C@](C)(O)C[C@@H](C)[C@@H]2N[C@@H](COCCOC)O[C@H]([C@H]2C)[C@]1(C)O | 109% (inactive)
23 | CN(C)CCS(=O)(=O)Nc1cc(-c2ccc3ncnc(Nc4ccc(F)c(Cl)c4)c3c2)cnc1Cl | -53% (active)
24 | CCC(=C(c1ccc(OCCN2CCCCCC2)cc1)c1ccc(OCCN2CCCCCC2)cc1)c1ccc(Cl)cc1 | -83.3% (active)
25 | CC(C)[C@@H]1CC[C@@H]2[C@@H]1[C@H](OC(=O)/C=C/c1ccccc1)[C@]1(C(C)C)C[C@@H](OC(=O)CO)[C@@]2(C)O1 | 113% (inactive)
26 | O=C1NCCS(=O)(=O)/C1=C\C=C\c1cccc(C(F)(F)F)c1 | 17.9% (inactive)
27 | c1ccc2c(-c3nc4ccccc4[nH]3)cccc2c1 | -15.3% (active)
28 | N#Cc1c(-c2ccccc2)c(C#N)c2c(C#N)c(N)nn2c1N | 25.9% (inactive)
29 | CC(=O)c1ccc(NC(=O)COc2ccc(C3SCC(=O)N3c3ccc(Br)cc3)cc2)cc1 (stereo not given) | 92% (inactive)
30 | N#C/C(=C\c1ccc(N2CCCCC2)cc1)C(=O)Nc1sc2c(c1C#N)CCC2 | 119% (inactive)
31 | CCN(CC)C(Cl)=Nc1ccc(Cl)cc1 | 103% (inactive)
32 | CCO/C=N/C1=C(C#N)C(c2ccc(Cl)cc2)c2sc3c(CC)cccc3c2O1 (stereo not given) | -33.4% (active)
33 | CC[C@@H](C(=O)[C@H](C)[C@H](O)[C@@H](C)[C@H]1O[C@H]([C@@H](CC)C(=O)O)CC[C@H]1C)C1O[C@]2(C=C[C@@H](O)[C@]3(CC[C@@](C)([C@H]4CC[C@](O)(CC)[C@H](C)O4)O3)O2)[C@H](C)C[C@@H]1C (stereo not given in full) | 0.843% (active)
34 | COC(=O)c1c(C)c2n(c1C)C(=O)C(c1ccccc1)=C2 | 39.1% (inactive)
35 | C[C@@]1(C(=O)Nc2ccc(F)nc2)CCCN1c1nc(Nc2cc(C3CC3)[nH]n2)c2cccn2n1 | 13.1% (inactive)
36 | Clc1ccc(CN2COc3c(ccc4cccnc34)C2)cc1Cl | -71.9% (active)
37 | CC(=O)NC(O)C(Cl)Cl (stereo not given) | 106% (inactive)
38 | COc1ccccc1CNCCN1C(=O)c2ccc3c4c(ccc(c24)C1=O)C(=O)N(CCNCc1ccccc1OC)C3=O | -92.8% (active)
39 | C=C1C(=O)O[C@H]2[C@H]1CC/C(CNC(=O)c1cc3ccccc3[nH]1)=C\CC[C@@]1(C)O[C@@H]21 | -61.7% (active)
40 | Nc1ccc(C2=CC(c3ccc(Cl)cc3)N3C=CSC3=N2)cc1 (stereo not given) | -77.1% (active)
